The whole screen tested about 2,300 compounds, of which about 550 (24%) were called active. No rule for the calls is given here. Only a sample is shown. Entries with a potency or affinity are not part of this list.

The nature of this assay: Vero E6 cell cytotoxicity, dose response, cytotoxicity control for non-replicating M. tuberculosis project, secondary assay (AID 492998). The settings on record: series mostly up to 20 µM.
On to `O=C(C/C=N\OCc1ccc([N+](=O)[O-])cc1)Nc1ccc(F)cc1F`, for which the result was inactive.
For the compound `O=C1c2ccccc2C(=O)N1CCOc1ccc(F)cc1`, the outcome was inactive.
In the case of `Cc1cc(C)cc(OC(=O)CCN2C(=O)c3ccccc3C2=O)c1`, the result was inactive.
With `O=c1oc2ccccc2c(Nc2ccccc2O)c1[N+](=O)[O-]` the entry was “inactive”.
With `CCOc1ccc(NC(=O)c2nnn(CC(=O)Nc3ccccc3OC)c2N)cc1` the entry was “inactive”; with `O=C(c1cc2ccccc2o1)N1CCN(Cc2ccccc2)CC1`, “inactive”.
As for `C/C(=N\NC(=O)c1ccccc1)c1nc2ccccc2n1C`, the result was inactive.
For `C/C(=N\NC(=O)c1ccc([N+](=O)[O-])c(C)c1)c1ccccc1Cl`, the result was inactive.
Take `COc1cc(/C=N/N(C)C)ccc1OC(=O)c1cccs1`: the compound was called inactive.
In the case of `Clc1ccc(SCCCCn2ccnc2)cc1`, the result was inactive.
With `Cc1cc(Cl)cc(C)c1OCCCCn1ccnc1` the entry was “inactive”.
With `Cc1ccc(CCC(=O)Nc2ccccc2F)s1` the entry was “inactive”.
As to `O=C(COC(=O)c1ccccc1)NCc1cccs1`, the compound was classed as inactive.
With `O=C(CCc1ccc(Oc2cc([N+](=O)[O-])cc([N+](=O)[O-])c2)cc1)N1CCCCC1` the entry was “inactive”; with `CSc1nn(-c2ccc(C(=O)OCC(=O)NC(=O)NC(C)C)cc2)c(=S)s1`, “inactive”; with `CCN1C(=O)CC(N2CCC(c3nc4ccccc4[nH]3)CC2)C1=O` (stereo unspecified), “inactive”.
With `CC(NCCCOc1cccc2ccccc12)c1ccccc1` (stereo unspecified) the entry was “inactive”; with `O=C(COC(=O)c1ccccc1)NC12CC3CC(CC(C3)C1)C2`, “inactive”; with `CCOC(=O)C1CSC(CC(=O)Nc2ccc(Cl)c(Cl)c2)C(=O)N1` (stereo unspecified), “inactive”.
With `O=C(C/C=N\OCc1ccc([N+](=O)[O-])cc1)Nc1ccc(Cl)cc1` the entry was “inactive”; with `O=C(Nc1nccs1)c1ccc(-c2ccc(Cl)cc2)o1`, “inactive”.
For the compound `NC(=O)c1ccc(-c2ccc(Br)cc2)o1`, the result was inactive.
With `CCOc1ccc(C(=O)Nc2ccc(N3CCN(C)CC3)cc2)cc1Br` the entry was “inactive”; with `O=C(Nc1cccnc1)c1ccc(-c2ccc(Cl)cc2)o1`, “inactive”.
For the compound `O=C(CN1CCC(Cc2ccccc2)CC1)NC(=O)NC1CCCCC1`, the call was inactive.
Regarding `Cc1ccc2[nH]c3c(c2c1)CCCC3NCCO` (stereo unspecified), the compound was classed as inactive.
Consider `Cc1ccc(-c2nnc(-c3ccccc3)o2)cc1`, for which the outcome was inactive.
With `c1ccc(-c2n[nH]c(-c3ccccn3)n2)nc1` the entry was “inactive”; with `CCOC(=O)N1CCC(NC(=O)C2CCN(c3nc(-c4ccc(OC)cc4)no3)CC2)CC1`, “inactive”; with `COc1cccc(OC(=O)c2cc3ccccc3oc2=O)c1`, “inactive”.
Turning to `CCOC(=O)Cn1cc(C#N)c2cccc(CC)c21`, the result was inactive.
With `Cc1ccc(S(=O)(=O)NCC(=O)OCCOc2cccc(Cl)c2)cc1` the entry was “inactive”; with `Cc1cccnc1NC(=O)C1COc2ccccc2O1` (stereo unspecified), “inactive”; with `O=C(OCc1nnc(-c2ccccc2)o1)c1cc([N+](=O)[O-])ccc1Cl`, “inactive”.
With `CC(C)OC(=O)c1c2c(n3ccccc13)C(=O)c1ccccc1C2=O` the entry was “inactive”; with `O=C(c1ccc(Br)o1)N1CCC(Cc2ccccc2)CC1`, “inactive”.
With `O=C(COc1ccc(Br)cc1)Nc1ccc([N+](=O)[O-])cn1` the entry was “inactive”; with `O=C(N/N=C/c1coc2ccccc2c1=O)c1ccc(Cl)cc1`, “inactive”.
On to `O=C(OCC(=O)N1CCN(c2ccccc2)CC1)c1ccc(Cl)cc1[N+](=O)[O-]`, for which the result was inactive.
As to `COC(=O)C1=C(N)OC2=C(C(=O)CC(C)(C)C2)C1c1cccnc1` (stereo unspecified), the compound was called inactive.
With `O=C(OCC(=O)N1CCCC1)c1cc(Br)ccc1Cl` the entry was “inactive”; with `O=C(N/N=C/c1ccccn1)c1cccc(S(=O)(=O)Nc2ccccc2Cl)c1`, “inactive”.
For `Cc1ccc2oc(=O)c3cc(C(=O)NCCCN4CCCCCC4)sc3c2c1`, the compound was classed as inactive.
On to `Cc1cc(C)n2nc(S(=O)(=O)Nc3c(Cl)cccc3Cl)nc2n1`, for which the compound was called inactive.
As for `CS(=O)(=O)Nc1cccc2cccnc12`, the compound was called inactive.
With `CC1C/C(=N/NC(=O)c2cccc(F)c2)c2ccc(O)cc2C1` (stereo unspecified) the entry was “inactive”; with `CCOCC(=O)Nc1nc2ccc(C)cc2s1`, “inactive”.
Consider `Cc1ccc2nc(NC(=O)COC(=O)c3ccc(Br)o3)sc2c1`, for which the compound was classed as inactive.
With `O=C(O)c1ccccc1-c1ccccc1C(=O)Nc1nc2ccccc2s1` the entry was “inactive”.
With `O=C(Nc1c(F)cc(F)cc1Br)c1cc(-c2ccccc2)on1` the entry was “inactive”; with `O=C(Nc1nccs1)c1ccccn1`, “inactive”.
With `O=C(NNc1nc2ccccc2s1)c1ccc(F)cc1` the entry was “inactive”.
In the case of `CC1=NN(C(=O)c2ccccc2Cl)C(O)(c2ccccc2)C1` (stereo unspecified), the outcome was inactive.
With `CCc1nnc(N/N=C/c2ccc(N3CCC(C)CC3)c([N+](=O)[O-])c2)n1N` the entry was “inactive”; with `COc1ccc(C(=O)COC(=O)c2ccccc2O)c(OC)c1`, “inactive”; with `COC(=O)c1cc(/C=C/c2ccccc2)on1`, “inactive”.
With `COc1cc(/C=C2/C(=O)NN(c3ccc(Cl)cc3)C2=O)ccc1OC(=O)c1ccco1` the entry was “inactive”.
For the compound `CC(C)CNc1nc(=S)nc(N(C)C)[nH]1`, the outcome was inactive.
With `Cc1cccc(NC(=O)COC(=O)CCc2c[nH]c3ccccc23)c1` the entry was “inactive”.
For `O=C(OCC(=O)N1CCN(c2ccccc2)CC1)c1ccc2ccccc2n1`, the outcome was inactive.
With `O=[N+]([O-])c1ccc(CN2CCN(c3ccc(F)cc3)CC2)o1` the entry was “inactive”; with `CCOC(=O)c1cc(-c2csc(COc3ccccc3Cl)n2)on1`, “inactive”; with `O=C(NCCc1ccccc1)c1nc(-c2cccs2)no1`, “inactive”.
With `COc1cccc2cc(C(=O)NCc3ccc(F)cc3)c(=N)oc12` the entry was “inactive”.
On to `c1cncc(-c2noc(CC3CCCCC3)n2)c1`, for which the call was inactive.
With `CCN1CCC(=NNC(=O)c2ccco2)CC1` the entry was “inactive”.
With `O=C1NC2(CCC3(CC2)OCCO3)NN1c1ccc(Cl)cc1` the entry was “inactive”; with `CC(NC(=O)c1cccc(F)c1)C1CC2CCC1C2` (stereo unspecified), “inactive”.
With `Cc1ccc(C(C)C)c(OCC(=O)OCc2c(C)noc2C)c1` the entry was “inactive”; with `CC1CCN(C(=O)c2ccc(-c3ccccc3Cl)o2)CC1`, “inactive”; with `CCCn1c(CNc2ccccc2O)nc2ccccc21`, “inactive”.
In the case of `Cc1ccc(C(=O)n2c(N)nc3ccccc32)cc1`, the result was inactive.
As for `CCn1c(-c2ccco2)nc2ccccc21`, the call was inactive.
Turning to `O=C(Nc1nc2ccccc2n1CCN1CCCC1)c1ccc(Cl)cc1`, the call was inactive.
For `Cc1ccc(CC(=O)Nc2ccc(Cl)cn2)cc1`, the call was inactive.
For `COc1cccc(-c2cc3nc4c(c(NCC(C)(C)CN(C)C)n3n2)CCCC4)c1`, the call was inactive.

For the origin of these results see PubChem BioAssay AID492998 (Southern Research Specialized Biocontainment Screening …, 2010).
